# Targets with a hit are over-represented here; the source holds about 8,800 in all. About 0.5% of all pairs of compound and target were hits. Unmarked numbers belong to inactive results.
# What was measured:
# Assay in all cases: log2 fold change, soluble protein after heating vs DMSO (PISA); higher = thermal stabilisation; K562 lysate, 10 uM; active = over 0.2 and 3.5 SD of the protein, either way, in both replicates (recomputed)
# vorinostat = compound: O=C(CCCCCCC(=O)Nc1ccccc1)NO [vorinostat]
# How it was run: (§1)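 To prepare the extract, K562 pellets were dounce-homogenised in PBS pH 7.4 with 1 mM MgCl2, giving crude material at 1 mg/mL protein. This was treated with 10 μM compound for 30 min, then heated in aliquots for 3 min over 48°C-58°C before pooling and addition of NP-40 to 0.5% at 4°C. Centrifugation at 21,000xg for 90 min left soluble protein in the supernatant, which TMTpro 16plex LC-MS/MS quantified with equalised channel sums. Results are log-two fold changes in thermal stability compared with solvent controls, from duplicates.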
# silmitasertib = compound: O=C(O)c1ccc2c(c1)nc(Nc1cccc(Cl)c1)c1ccncc12 [silmitasertib]
# How it was run: as §1
# [1] = compound: O=C1NC(=O)C(c2cnc3ccccn23)=C1c1cn2c3c(cc(F)cc13)CN(C(=O)N1CCCCC1)CC2
# How it was run: as §1
# [2] = compound: NCC(=O)Nc1ccc(-n2nc(C(F)(F)F)cc2-c2ccc3c(ccc4ccccc43)c2)cc1
# How it was run: as §1
# entospletinib = compound: c1cn2cc(-c3ccc4cn[nH]c4c3)nc(Nc3ccc(N4CCOCC4)cc3)c2n1 [entospletinib]
# How it was run: as §1
# Chain of UniProt Q13686 (Q13686 whole entry, looked up): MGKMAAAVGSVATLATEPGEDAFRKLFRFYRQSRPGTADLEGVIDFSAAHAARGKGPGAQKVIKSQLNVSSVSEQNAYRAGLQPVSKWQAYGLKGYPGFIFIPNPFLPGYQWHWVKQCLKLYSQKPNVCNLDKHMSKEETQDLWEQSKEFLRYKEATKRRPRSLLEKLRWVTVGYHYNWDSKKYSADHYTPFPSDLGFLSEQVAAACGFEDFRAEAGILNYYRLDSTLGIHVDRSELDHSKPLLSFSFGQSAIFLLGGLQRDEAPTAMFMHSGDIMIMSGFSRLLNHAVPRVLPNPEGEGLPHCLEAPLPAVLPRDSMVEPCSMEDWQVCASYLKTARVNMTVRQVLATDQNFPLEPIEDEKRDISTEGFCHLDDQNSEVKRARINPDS
# Chain of UniProt P42331 (P42331 whole entry, looked up): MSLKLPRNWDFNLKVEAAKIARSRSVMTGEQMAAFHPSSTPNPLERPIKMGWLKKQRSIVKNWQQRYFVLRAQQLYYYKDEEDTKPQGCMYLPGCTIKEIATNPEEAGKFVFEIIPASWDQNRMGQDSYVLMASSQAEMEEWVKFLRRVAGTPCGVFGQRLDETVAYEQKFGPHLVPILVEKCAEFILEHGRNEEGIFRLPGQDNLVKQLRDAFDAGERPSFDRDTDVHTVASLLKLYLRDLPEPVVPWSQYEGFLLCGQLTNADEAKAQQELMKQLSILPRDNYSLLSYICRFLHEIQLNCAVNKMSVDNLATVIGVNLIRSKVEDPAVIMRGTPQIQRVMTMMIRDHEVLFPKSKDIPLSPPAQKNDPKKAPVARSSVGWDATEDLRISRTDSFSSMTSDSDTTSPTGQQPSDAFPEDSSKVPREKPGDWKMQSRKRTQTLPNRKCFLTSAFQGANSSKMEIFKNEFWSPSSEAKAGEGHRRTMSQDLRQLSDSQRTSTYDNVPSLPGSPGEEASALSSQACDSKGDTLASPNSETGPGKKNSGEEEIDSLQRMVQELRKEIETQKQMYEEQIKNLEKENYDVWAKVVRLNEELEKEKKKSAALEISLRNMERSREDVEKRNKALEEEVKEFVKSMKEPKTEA
# Chain of UniProt P30837 (P30837 whole entry, looked up): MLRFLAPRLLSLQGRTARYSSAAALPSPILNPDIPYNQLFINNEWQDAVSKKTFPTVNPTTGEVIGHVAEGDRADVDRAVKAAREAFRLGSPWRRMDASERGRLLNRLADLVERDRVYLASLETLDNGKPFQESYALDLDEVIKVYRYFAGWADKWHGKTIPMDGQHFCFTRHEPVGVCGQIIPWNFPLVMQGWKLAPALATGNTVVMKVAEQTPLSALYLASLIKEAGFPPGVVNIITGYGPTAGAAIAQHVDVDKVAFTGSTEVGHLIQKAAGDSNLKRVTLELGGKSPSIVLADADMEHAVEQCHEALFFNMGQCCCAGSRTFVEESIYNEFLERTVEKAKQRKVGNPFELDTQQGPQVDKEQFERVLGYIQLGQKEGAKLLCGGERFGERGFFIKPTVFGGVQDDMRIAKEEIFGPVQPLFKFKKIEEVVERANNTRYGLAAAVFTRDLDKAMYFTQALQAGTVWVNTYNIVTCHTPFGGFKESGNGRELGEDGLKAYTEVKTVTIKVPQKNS
# Chain of UniProt Q2VPB7 (Q2VPB7 whole entry, looked up): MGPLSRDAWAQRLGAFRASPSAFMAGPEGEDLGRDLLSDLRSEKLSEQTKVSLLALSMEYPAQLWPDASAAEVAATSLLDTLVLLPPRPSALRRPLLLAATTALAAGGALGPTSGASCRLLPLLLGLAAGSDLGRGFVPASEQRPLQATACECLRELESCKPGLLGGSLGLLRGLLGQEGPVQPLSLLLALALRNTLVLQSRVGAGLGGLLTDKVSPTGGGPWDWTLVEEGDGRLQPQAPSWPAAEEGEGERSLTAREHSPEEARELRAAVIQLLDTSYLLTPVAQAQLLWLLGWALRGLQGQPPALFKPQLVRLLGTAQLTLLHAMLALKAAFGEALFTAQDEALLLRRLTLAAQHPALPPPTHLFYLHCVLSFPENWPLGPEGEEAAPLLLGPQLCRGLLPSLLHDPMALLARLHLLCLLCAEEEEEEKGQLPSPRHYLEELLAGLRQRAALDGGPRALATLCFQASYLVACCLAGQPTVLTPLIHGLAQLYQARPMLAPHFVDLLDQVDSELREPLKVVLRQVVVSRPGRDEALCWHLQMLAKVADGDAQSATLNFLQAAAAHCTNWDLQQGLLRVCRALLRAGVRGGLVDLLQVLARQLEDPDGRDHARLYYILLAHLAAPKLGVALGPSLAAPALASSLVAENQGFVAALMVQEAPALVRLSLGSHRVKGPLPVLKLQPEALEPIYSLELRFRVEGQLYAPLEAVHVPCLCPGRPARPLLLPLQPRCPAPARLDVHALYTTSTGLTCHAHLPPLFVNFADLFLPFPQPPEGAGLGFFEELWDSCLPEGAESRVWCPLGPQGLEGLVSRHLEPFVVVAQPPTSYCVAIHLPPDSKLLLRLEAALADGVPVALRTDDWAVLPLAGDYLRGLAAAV
# Chain of UniProt Q9Y4X0 (Q9Y4X0 whole entry, looked up): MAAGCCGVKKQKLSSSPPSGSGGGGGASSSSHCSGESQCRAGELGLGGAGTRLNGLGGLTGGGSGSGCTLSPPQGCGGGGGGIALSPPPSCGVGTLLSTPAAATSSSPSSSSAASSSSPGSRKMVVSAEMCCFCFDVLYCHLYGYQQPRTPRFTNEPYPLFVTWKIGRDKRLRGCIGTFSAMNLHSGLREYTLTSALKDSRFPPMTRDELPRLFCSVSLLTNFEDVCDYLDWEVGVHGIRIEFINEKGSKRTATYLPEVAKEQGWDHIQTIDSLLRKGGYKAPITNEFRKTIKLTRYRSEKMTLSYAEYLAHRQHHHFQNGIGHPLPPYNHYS
# Chain of UniProt P35611 (P35611 whole entry, looked up): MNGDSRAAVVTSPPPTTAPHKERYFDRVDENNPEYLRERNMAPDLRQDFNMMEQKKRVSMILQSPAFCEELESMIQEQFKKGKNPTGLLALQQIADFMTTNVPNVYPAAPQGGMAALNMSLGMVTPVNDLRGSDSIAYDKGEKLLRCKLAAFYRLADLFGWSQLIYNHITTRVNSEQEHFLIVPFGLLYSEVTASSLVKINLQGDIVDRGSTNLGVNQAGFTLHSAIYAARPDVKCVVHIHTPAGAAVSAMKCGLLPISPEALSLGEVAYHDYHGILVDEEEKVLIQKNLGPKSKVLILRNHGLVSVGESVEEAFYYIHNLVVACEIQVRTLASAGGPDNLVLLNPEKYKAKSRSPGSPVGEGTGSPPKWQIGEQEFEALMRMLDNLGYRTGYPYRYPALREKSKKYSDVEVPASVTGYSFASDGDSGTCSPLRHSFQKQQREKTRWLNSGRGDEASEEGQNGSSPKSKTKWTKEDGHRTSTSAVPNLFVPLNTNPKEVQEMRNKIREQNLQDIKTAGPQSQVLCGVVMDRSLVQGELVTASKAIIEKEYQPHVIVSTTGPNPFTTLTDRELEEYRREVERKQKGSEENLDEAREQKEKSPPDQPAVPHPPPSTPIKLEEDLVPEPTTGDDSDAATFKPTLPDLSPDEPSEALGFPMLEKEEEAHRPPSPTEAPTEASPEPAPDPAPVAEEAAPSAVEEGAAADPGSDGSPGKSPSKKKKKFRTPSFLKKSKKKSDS
# Chain of UniProt Q15067 (Q15067 whole entry, looked up): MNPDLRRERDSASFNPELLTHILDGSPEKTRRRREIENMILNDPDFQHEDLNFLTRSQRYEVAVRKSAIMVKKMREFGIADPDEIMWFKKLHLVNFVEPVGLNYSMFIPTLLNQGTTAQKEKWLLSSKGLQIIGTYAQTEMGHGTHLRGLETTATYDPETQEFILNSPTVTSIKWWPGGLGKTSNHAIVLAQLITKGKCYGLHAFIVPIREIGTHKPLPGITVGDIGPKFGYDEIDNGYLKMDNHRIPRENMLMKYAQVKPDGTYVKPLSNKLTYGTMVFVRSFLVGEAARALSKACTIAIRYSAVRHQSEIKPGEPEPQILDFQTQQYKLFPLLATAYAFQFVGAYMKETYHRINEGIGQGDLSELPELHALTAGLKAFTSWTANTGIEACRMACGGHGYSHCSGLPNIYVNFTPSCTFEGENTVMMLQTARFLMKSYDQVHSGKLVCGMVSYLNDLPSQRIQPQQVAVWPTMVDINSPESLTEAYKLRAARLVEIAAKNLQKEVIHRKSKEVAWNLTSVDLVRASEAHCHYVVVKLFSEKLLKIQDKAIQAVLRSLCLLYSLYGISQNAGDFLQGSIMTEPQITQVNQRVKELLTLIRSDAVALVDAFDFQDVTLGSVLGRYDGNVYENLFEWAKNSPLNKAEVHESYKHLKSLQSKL
# Chain of UniProt Q9BT30 (Q9BT30 whole entry, looked up): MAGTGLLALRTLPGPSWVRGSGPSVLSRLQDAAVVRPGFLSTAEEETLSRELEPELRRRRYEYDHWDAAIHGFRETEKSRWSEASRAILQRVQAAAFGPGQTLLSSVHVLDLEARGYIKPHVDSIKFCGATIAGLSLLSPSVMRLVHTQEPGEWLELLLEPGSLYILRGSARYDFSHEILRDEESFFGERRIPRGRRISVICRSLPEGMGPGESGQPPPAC
# Chain of UniProt Q7L211 (Q7L211 whole entry, looked up): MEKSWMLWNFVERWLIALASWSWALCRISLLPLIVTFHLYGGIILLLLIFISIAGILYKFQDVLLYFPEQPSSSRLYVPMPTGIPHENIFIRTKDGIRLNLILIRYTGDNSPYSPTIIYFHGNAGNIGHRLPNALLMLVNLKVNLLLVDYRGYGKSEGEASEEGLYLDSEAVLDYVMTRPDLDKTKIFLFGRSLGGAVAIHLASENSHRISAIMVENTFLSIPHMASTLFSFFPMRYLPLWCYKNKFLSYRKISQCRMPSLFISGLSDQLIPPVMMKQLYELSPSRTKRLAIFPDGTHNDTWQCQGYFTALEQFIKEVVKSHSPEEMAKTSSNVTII
# Chain of UniProt O15120 (O15120 whole entry, looked up): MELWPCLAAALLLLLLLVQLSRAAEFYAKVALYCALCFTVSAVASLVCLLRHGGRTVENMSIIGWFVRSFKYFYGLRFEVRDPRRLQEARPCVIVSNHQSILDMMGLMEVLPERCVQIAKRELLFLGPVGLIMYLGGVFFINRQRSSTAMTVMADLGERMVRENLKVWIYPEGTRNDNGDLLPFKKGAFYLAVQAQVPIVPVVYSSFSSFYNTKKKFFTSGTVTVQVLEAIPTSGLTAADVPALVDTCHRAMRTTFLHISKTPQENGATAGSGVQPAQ
Target,log2 fold change (vorinostat),log2 fold change (silmitasertib),log2 fold change [1],log2 fold change [2],log2 fold change (entospletinib)
ANXA2 (UniProt H0YL33),-0.153,0.16,0.042,,
ADD1 isoform 4 (UniProt P35611),0.237,-0.148,,0.037,0.056
AP5B1 (UniProt Q2VPB7),-0.062,0.044,-0.094,,0.022
AMDHD2 (UniProt Q9Y303),,,0.042,-0.092,
ARHGAP25 isoform 4 (UniProt P42331),-0.377 (active),0.011,-0.038,0.027,0.009
ALDH18A1 isoform 2 (UniProt P54886),,,0.204,0.097,
ABHD13 (UniProt Q7L211),,,0.027,0.023,-0.12
ALKBH7 (UniProt Q9BT30),1.23 (active),-0.031,0.079,,0.151
ACOX1 isoform 2 (UniProt Q15067),0.09,0.009,0.04,0.009,-0.012
ACTG1 (UniProt K7EM38),,,,,-0.453
ALKBH1 (UniProt Q13686),-0.284 (active),0.135,,-0.089,-0.052
AMMECR1 (UniProt Q9Y4X0),-0.387 (active),0.003,-0.016,0.004,0
AGPAT2 (UniProt O15120),0.104,-0.026,-0.052,-0.234,0.063
ARMCX3 (UniProt Q9UH62),-0.279 (active),0.036,-0.024,0.042,0.047
ALDH1B1 (UniProt P30837),1.15 (active),-0.051,-0.022,0.027,0.033
ANKRD30A (UniProt Q9BXX3),,,-0.011,,-0.135
ANP32E isoform 3 (UniProt Q9BTT0),,,,0.135,-0.095
ABI1 isoform 9 (UniProt Q8IZP0),0.026,-0.025,0.03,0.046,0.018
ABI1 isoform 6 (UniProt Q8IZP0),,,,,-0.115

# — the supplement of paper PMC10849652
